Compound activity deposited in PubChem BioAssay by Broad Institute.
PAX8 inh HTS = inhibitors of PAX8-driven TPO luciferase reporter, primary screen, RMG-I cells, single concentration; SteadyGlo, 24 h; inhibition, % at 12.6 µM; 360,000 compounds, 1.2% hits;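 active = mean replicate inhibition at least 60% with every replicate also reaching 60%; inconclusive = only one of the two criteria is met; inactive = mean below 60% and not all replicates reaching 60%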;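 note: luciferase light reporting Pax8 driven TPO promoter activity; plate controls were median of neutral control wells for no effect and mitoxantrone controls for full effect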
Ecoli rRNA inh = reduced GFP signal of wild-type E. coli, primary screen, bacterial rRNA inhibitor project, GFP/RFP fluorescence, OD600, single point | AID 720706, 2013 | 350,000 compounds, 1.6% hits | E. coli WT GFP vs humanized-ribosome RFP mutants, 24 h; active compounds read low; DMSO median 0, no signal -100 | GFP signal change (wild-type ribosome), % (no concentration beside the values);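 active = significant combined selectivity score with lowered wild-type GFP, culture density cut under 30%, mutant RFP and density less affected; inactive = any of these conditions unmet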
LGR2 inh = inhibitors of bursicon-induced LGR2 CRE-luciferase signal, primary screen, cell-based, HEK293, CRE-luciferase reporter, bursicon stimulation; bursicon-stimulated, 4 h; inhibition, % at 9.99 µM; 380,000 compounds, 0.35% hits; AID 720647, 2013;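 active = drop in luminescence signal, shown as inhibition above about 50% in the replicate tests, limit read from the data, passing the limit was not always enough; inconclusive = probably only some replicates passing the limit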;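 note: agonist challenge used bursicon conditioned medium at about half maximal strength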
EWS-Fli inh = EWS/Fli-driven NR0B1 reporter inhibitors, primary screen, A673 cells, NR0B1 luciferase, luminescence, MLPCN library; 350,000 compounds, 0.67% hits; viability-normalised; inhibition, % at 12.6 µM;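 active = mean inhibition of at least 50% after viability correction, with every replicate also passing that limit; inconclusive = mean reaches 50% but only one of two replicates passes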;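 note: firefly luciferase signal divided by Alamar Blue viability fluorescence both relative to DMSO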
PGC1a acetyl inh = inhibitors of PGC1a acetylation signal, primary screen, cell-based, U2OS, AlphaScreen, inhibitor mode; AlphaScreen anti-acetyl-lysine; with virally co-expressed GCN5 acetyltransferase; inhibition, % at 15.6 µM; 350,000 compounds, 0.17% hits; AID 651687, 2012;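 active = every replicate shows inhibition of at least 40%; inconclusive = mean inhibition at least 40% but some replicate below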;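 note: 0% = neutral control wells and 100% = positive control wells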
SIRT5 inh = SIRT5 desuccinylase inhibitors, primary screen, biochemical, fluorescence imaging, single point, set 5; 330,000 compounds, 1.1% hits; inhibition, % at 15 µM; Purified SirT5, succinyl-peptide AMC, trypsin-coupled fluorescence; NAD-dependent protein deacylase sirtuin-5, mitochondrial (Homo sapiens), Q9NXA8; in the data active = inhibition above about 15%; inconclusive = no clear call, values can overlap the other calls
Target sequence (Q9NXA8 whole entry, looked up): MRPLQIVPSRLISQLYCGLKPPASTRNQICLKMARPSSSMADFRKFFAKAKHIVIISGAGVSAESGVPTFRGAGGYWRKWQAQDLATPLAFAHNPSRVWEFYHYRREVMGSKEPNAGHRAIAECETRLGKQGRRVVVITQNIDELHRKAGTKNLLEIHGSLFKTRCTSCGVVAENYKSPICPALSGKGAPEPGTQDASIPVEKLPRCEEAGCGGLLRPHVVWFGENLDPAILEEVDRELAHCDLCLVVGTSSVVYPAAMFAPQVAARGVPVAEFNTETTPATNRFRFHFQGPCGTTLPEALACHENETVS
* hit, by the source's call; ? = inconclusive; nt = not tested or not shown. Shown are actives, neighbours in structure and some others; about 3.4% of the full set was active somewhere.

SMILES | PAX8 inh HTS | Ecoli rRNA inh | LGR2 inh | EWS-Fli inh | PGC1a acetyl inh | SIRT5 inh
C/C(=N/NC(=O)c1ccoc1C)c1cccc(NC(=O)C(F)(F)F)c1 | -11 | nt | -8 | nt | nt | nt
COc1ccc(C(=O)N(C)Cc2ccccc2)cc1Br | -1 | -27 | -8 | -2 | nt | 18*
C[C@@H]1CN(C)C(=O)Cc2cc(N(C)C)ccc2O[C@H]1CN(C)S(C)(=O)=O | nt | -1 | nt | nt | nt | nt
CCC(=O)Nc1ccc2c(c1)OC[C@H](C)N(C(=O)Cc1cccnc1)C[C@H](C)[C@@H](OC)CN(C)C2=O | nt | 4 | nt | nt | nt | nt
CCCC(C)C(=O)Nc1nc(C)c(-c2csc(Nc3ccc(Cl)cc3)n2)s1 (stereo not drawn) | 23 | 3 | -2 | 24 | nt | 31*
O=S(=O)(c1ccccc1)N1CCCCN2[C@H](CO)[C@H](c3ccc(-c4ccccc4F)cc3)[C@H]2C1 | 114* | -58 | -11 | 14 | -6 | 1
CN(C)S(=O)(=O)c1cccc(C(=O)Nc2ccc3c(c2)CCC3)c1 | -209 | -19* | -53 | -43 | -1 | 0
CCOc1ccc(Nc2nc(N)c3ccccc3n2)cc1 | 42 | 17 | 96* | 69* | nt | 1
CCOc1cccc(C(=O)Nc2ccc3oc(Cc4ccc(Cl)cc4)nc3c2)c1 | nt | -30* | 16 | nt | nt | 4
Cc1noc(C)c1S(=O)(=O)N(C)C[C@H]1Oc2ccc(NS(=O)(=O)c3cn(C)cn3)cc2CC(=O)N([C@H](C)CO)C[C@@H]1C | nt | 2 | -6 | -8 | -4 | -1
Cn1nnnc1Sc1ncnc2scc(-c3cccs3)c12 | nt | nt | nt | nt | -38 | nt
O=C(Nc1ccccc1)N1CC(=O)N2[C@H](CO)[C@@H](c3ccc(-c4ccc(F)cc4)cc3)[C@H]2C1 | nt | -1 | nt | nt | nt | nt
COc1ccccc1N1CCN(CCC(=O)Nc2ccc3c(c2)OCO3)CC1 | nt | nt | nt | nt | 8 | nt
Cc1ccc(Nc2nc(N)c3ccccc3n2)cc1Cl | -23 | -28 | 72* | 24 | nt | -1
CC1(C(=O)NCCC(F)(F)F)Cc2c(-c3cccc(C(F)(F)F)c3)ccnc2O1 (stereo not drawn) | 10 | -7 | 11 | 42 | 4 | 0
C[C@H]1CN([C@@H](C)CO)C(=O)c2cccc(NC(=O)CCCCCC(=O)Nc3ccccc3N)c2O[C@@H]1CN(C)Cc1ccc(-c2ccccc2)cc1 | 37 | -3 | 8 | -6 | -19 | 17*
COc1ccc(C#Cc2cnc3c(c2)C(=O)N([C@H](C)CO)C[C@H](C)[C@H](CN(C)C(=O)c2ccccc2F)O3)cc1 | nt | -8 | 2 | 1 | 0 | 6
COc1ccc(CN(C)C[C@@H]2Oc3c(NS(=O)(=O)c4ccc(OC)cc4)cccc3C(=O)N([C@H](C)CO)C[C@H]2C)cc1 | nt | 0 | 10 | 2 | 0 | -4
C[C@@H]1CN([C@@H](C)CO)C(=O)c2ccccc2-c2ccccc2CO[C@@H]1CN(C)Cc1ccccc1C(F)(F)F | 45 | 1 | 11 | 19 | -22 | 12
COc1ccc(S(=O)(=O)Nc2ccc3c(c2)C(=O)N([C@@H](C)CO)C[C@@H](C)[C@@H](CN(C)S(=O)(=O)c2ccc(F)cc2)OCCCC[C@@H](C)O3)cc1 | 56 | 0 | 12 | 3 | 1 | 11
CCS(=O)(=O)N[C@H]1CC[C@H](CC(=O)Nc2ccc(-c3ccccc3)cc2)O[C@@H]1CO | 23 | -2 | -19 | 0 | -1 | -2
O=S1(=O)CC(N2CCN(Cc3ccccc3F)CC2)CN1Cc1cn(Cc2cccc(Cl)c2)nn1 (stereo not drawn) | 15 | -24* | -1 | -3 | nt | -3
O=C(C[C@@H]1CC[C@H]2[C@@H](COC[C@@H](O)CN2C(=O)Nc2ccc(Cl)c(Cl)c2)O1)NCc1ccccc1 | 6 | -60 | -2 | -9 | 0 | -2
O=S(=O)(Nc1nc2ccccc2nc1NCC1CCCO1)c1cc(Cl)ccc1Cl (stereo not drawn) | 13 | -27* | -9 | 13 | 4 | 1
